Our source for the outcome and AC50 values is PubChem BioAssay (EPA / NIEHS).

SMILES strings stand for the structures. Results filed as inconclusive are left out. Activity calls are given as the source filed them. The calls were made as follows: active = hit-call score of the fitted dose curve at least 0.9, where 1 is the maximum; inconclusive = response in the unintended direction; inactive = score below 0.9.

The nature of the assay: ACEA_ER_AUC_viability: ACEA Biosciences xCELLigence Real-Time Cell Analysis on Estrogen Receptor Agonism for Viability (AID 2283782).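 Also: hit means loss of impedance signal meaning reduced cell growth or viability.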 The procedure, abridged:
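Viability endpoint: reduced impedance area under the curve relative to DMSO, recorded by real-time electrode sensing over ~80 h of continuous exposure. Duplicate plates of T47D in hormone-depleted medium; eight concentrations, 1:4 dilutions, 100 uM maximum.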
Turning to `O=S(=O)(O)CCC(F)(F)C(F)(F)C(F)(F)C(F)(F)F`, the compound was called inactive.
The same measure, in the same setting: under `CCOCN(C(=O)CS(=O)(=O)O)c1c(C)cccc1CC` stands “inactive”; under `NC(=O)C(F)(F)C(F)(F)C(F)(F)C(F)(F)C(F)(F)C(F)(F)C(F)(F)F`, “inactive”.
On the same count and under the same terms, for `CCc1cccc(C)c1N(C(=O)C(=O)O)C(C)COC` (stereo unspecified) the value was “inactive”; for `O=S(=O)(OCC(F)(F)F)C(F)(F)C(F)(F)C(F)(F)C(F)(F)F`, “inactive”.
Still for that read-out and setting: under `CO[Si](C)(CCC(F)(F)C(F)(F)C(F)(F)C(F)(F)C(F)(F)C(F)(F)F)OC` stands “inactive”.
For the compound `Brc1ccccn1`, the call was inactive.
Same read-out and setting: for `NC(O)(C(F)(F)F)C(F)(F)F` the value was “inactive”; for `O=C=Nc1cccc2c(N=C=O)cccc12`, “inactive”.
For `COc1ccccc1C=O`, the call was inactive.
As to `FC(F)(F)C(F)(F)C(F)(F)C(F)(F)C(F)(F)C(F)(F)CC[Si](Cl)(Cl)Cl`, the compound was classed as inactive.
For the compound `O=C(Cl)C(F)(F)C(F)(F)C(F)(F)C(F)(F)C(F)(F)C(F)(F)F`, the call was inactive.
Still for that read-out and setting: for `OCC(F)(F)C(F)(F)C(F)(F)CO` the value was “inactive”; for `O=C1OC(=O)c2ccc3c4c(ccc1c24)C(=O)OC3=O`, “inactive”; for `O=C(O)C(F)(F)C(F)(F)C(F)(F)C(=O)O`, “inactive”.
In the case of `C[Si](C)O[Si](C)C`, the AC50 (commonly the midpoint of the concentration-response curve, whichever way the signal moves) was 50 µM (active).
Consider `COCCC(=O)OC`, for which the compound was classed as inactive.
Consider `CCN(CC)c1ccc2c(c1)Oc1cc(N(CC)CC)ccc1C21OC(=O)c2ccccc21`, for which the concentration at half-maximal activity (AC50) is 8.06 µM (active).
For `O=C(O)C(F)(F)C(F)(F)C(F)(F)OC(F)(C(F)(F)F)C(F)(F)F`, the call was inactive.
For the compound `OCCCCl`, the compound was called inactive.
For the compound `Cc1cnccn1`, the call was inactive.
For the compound `CC1=CC2C3C=CC(C3)C2C1C` (stereo unspecified), the AC50 is 50 µM (active).
`N#CCCOCCC#N`: the outcome was inactive.
With `CCCCCCCC/C=C\CCCCCCCC(=O)OCC(O)CO` (stereo unspecified), the AC50 is 50 µM (active).
`CC(C)C(=O)OCc1ccccc1`: the compound was classed as inactive.
Turning to `Cc1ccc(S(=O)(=O)C(I)I)cc1`, the half-maximal activity concentration (AC50) was 4.22 µM (active).
The same measure, in the same setting: under `Cc1cc(C)c(O)c(C(C)(C)C)c1` stands 90.6 µM (active).
Regarding `OCC(O)CC(F)(F)C(F)(F)C(F)(F)C(F)(F)C(F)(F)C(F)(F)C(F)(F)C(F)(F)F` (stereo unspecified), the result was inactive.
On the same count and under the same terms, for `CC(C)=CCCC(C)O` (stereo unspecified) the value was “inactive”.
`CCN(CCO)S(=O)(=O)C(F)(F)C(F)(F)C(F)(F)C(F)(F)C(F)(F)C(F)(F)C(F)(F)C(F)(F)F`: the AC50 is 20.2 µM (active).
`CC(=O)C=O`: the call was inactive.
